According to PubChem BioAssay (Tox21):
Inconclusive results are not listed. Entries that show only a call come without a potency. The source holds several records for some structures; these can differ, active in one and inactive in another. Calls of active or inactive are those of the source. Calls follow the shape of the dose curve; as a rule, active = well fitted cell-killing curve with a large enough effect in the repeat runs; inconclusive = weak or mixed curves, or effect the other way; inactive = flat fitted curve, though single readings scatter.
Potency is read from the fitted curve at half-maximal effect.

Test: qHTS assay to identify small molecule that activate the aryl hydrocarbon receptor (AhR) signaling pathway - cell viability counter screen (AID 743086); also: nearly all actives have a fitted effect of over 45% in size;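 as to viability change, negative = cytotoxic: HepG2 liver cells carrying the AhR DRE luciferase reporter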
Details: HepG2-AhR-luc viability, CellTiter-Fluor, 24 h; series mostly up to 70.3 µM; viability change, negative = cytotoxic: at the top concentration
Excerpt: U.S. Tox21 Program National Center for Advancing Translational Sciences [NCATS] NIH Chemical Genomics Center [NCGC] U.S. Environmental Protection Agency [EPA] National Institutes of Environmental Health Sciences [NIEHS] National Toxicology Program [NTP] U.S. Food and Drug Administration [FDA] Tox21 Assay overview: The Aryl hydrocarbon Receptor (AhR), a member of the family of basic helix-loop-helix transcription factors, is crucial to adaptive responses to environmental changes. AhR mediates cellular responses to environmental pollutants such as aromatic hydrocarbons through induction of phase I and II enzymes but also interacts with other nuclear receptor signaling pathways A cell based HepG2-AhR-luc assay (HG2L7.5c1 cell line, developed by Dr. Michael S. Denison, University of California at Davis) was used to assess the activation of AhR. HepG2 (human hepatocellular carcinoma) cells were stably transfected with an Ah receptor-responsive firefly luciferase reporter gene plasmid containing 20 dioxin responsive elements and luciferase reporter gene. Increased luciferase activity can be used to identify the compounds that induce AhR activation. The cytotoxicity of the compounds screened against the HepG2-AhR-luc cell line was tested in parallel by measuring the cell viability using CellTiter-Fluor assay in the same wells.
Tox21 Assay Protocol Summary: 4000 cells in 5 uL/well were dispensed into white wall/solid bottom 1536-well plates using a Multidrop Combi (Thermo Fisher Scientific Inc., Waltham, MA) dispenser. After the assay plates were incubated at 37C for 5 h, 23 nL of compound or DMSO vehicle was transferred to the assay plates by a pintool station (Kalypsys, San Diego, CA). The plates were incubated at 37C for 24 hr. For cell viability measurement, 1 ul/well of CellTiter-Fluor reagent (Promega, Madison, WI) was added into the assay plates using a Flying Reagent Dispenser (FRD) (Aurora Discovery, CA),and then the assay plates were incubated at 37C for 30 min. The fluorescence intensity in the plates was measured using a ViewLux plate reader (PerkinElmer, Shelton, CT), followed by the addition of 4 uL of ONE-Glo Luciferase Assay reagent (Promega) using an FRD (Aurora Discovery). After the assay plates were incubated at room temperature for 30 min, luminescence intensity was measured using a ViewLux plate reader (Perkin Elmer).
With `CN(C)C` the Potency was “inactive”.
With `Nc1ccc2c(c1)C(=O)c1ccccc1C2=O` the Potency was 60 µM (active).
With `c1ccc2c(c1)ccc1ncccc12` the Potency was “inactive”.
In the case of `C1CN(SSN2CCOCC2)CCO1`, the Potency is reported as “inactive”.
For `Nc1ccc2c(O)cc(S(=O)(=O)O)cc2c1`, the Potency was 9.7 µM (active).
In the case of `Cc1ccc(/C(=C\CN2CCCC2)c2ccccn2)cc1`, the Potency is reported as “inactive”.
In the case of `COC(=O)CC(=O)OC`, the Potency is reported as “inactive”.
In the case of `CCCCCCC(C)O` (stereo not given), the Potency is reported as “inactive”.
With `CC/C(=C(/CC)c1ccc(O)cc1)c1ccc(O)cc1` the Potency was “inactive”.
For `C[N+](C)(C)CCO`, the Potency was “inactive”.
With `CC1(C)OC(=O)NC1=O` the Potency was “inactive”.
In the case of `O=Cc1ccccc1C=O`, the “viability change, negative = cytotoxic” value is reported as -15.8% (inactive).
In the case of `CC(=O)OC(C)C`, the Potency is reported as “inactive”.
In the case of `c1ccc2ncccc2c1`, the Potency is reported as “inactive”.
In the case of `O=[Se](O)O`, the Potency is reported as 27.3 µM (active) and inactive.
In the case of `CN(C)CCCN1c2ccccc2Sc2ccc(Cl)cc21`, the Potency is reported as 30.6 µM (active).
For `C=C[C@H]1CN2CC[C@H]1C[C@H]2[C@H](O)c1ccnc2ccc(OC)cc12`, the “viability change, negative = cytotoxic” value was -27.6% (inactive).
In the case of `CC(=O)Oc1c(C)c(C)c2c(c1C)CC[C@@](C)(CCC[C@H](C)CCC[C@H](C)CCCC(C)C)O2`, the Potency is reported as “inactive”.
For `CC(C)(Oc1ccc(Cl)cc1)C(=O)O`, the Potency was “inactive”.
With `C=CC(=O)OCCCC` the Potency was “inactive”.
For `CCC/C=C/C=O`, the Potency was “inactive”.
For `CCCCCCCCCCC(CO)CCCCCCCC` (stereo not given), the Potency was “inactive”.
For `Nc1ccc(O)c(N)c1`, the Potency was 43.3 µM (active).
With `CCCOCCO` the Potency was “inactive”.
With `CCO[Si](CCCNC(N)=O)(OCC)OCC` the Potency was “inactive”.
With `CC1(C)C(C=C(Cl)Cl)C1C(=O)OCc1cccc(Oc2ccccc2)c1` (stereo not given) the Potency was “inactive”.
With `C=CN1CCCC1=O` the Potency was “inactive”.
With `CN(C)/N=N/c1nc[nH]c1C(N)=O` the “viability change, negative = cytotoxic” value was -8.06% [at 95 µM] (inactive).
For `COc1ccc(C(=O)c2ccccc2O)c(O)c1`, the Potency was “inactive”.
For `COC(=O)c1ccc(C)cc1`, the Potency was “inactive”.
For `CC(C)[C@@H]1CC[C@@H](C)CC1=O`, the Potency was “inactive”.
With `O=C(O)CCCC(=O)O` the Potency was “inactive”.
For `CC(C)(C)c1cccc(C(C)(C)C)c1O`, the Potency was “inactive”.
With `NCCOCCO` the Potency was “inactive”.
With `O=C(O)c1ccc(O)cc1` the Potency was “inactive”.
With `Cc1ccc(S(=O)(=O)O)cc1C` the Potency was “inactive”.
For `O=S1(=O)CCCO1`, the Potency was “inactive”.
For `c1ccc2c(c1)[nH]c1ccccc12`, the Potency was “inactive”.
In the case of `C=CCNCC=C`, the Potency is reported as “inactive”.
In the case of `C=CC(C)(O)CCC=C(C)C` (stereo not given), the Potency is reported as “inactive”.
